Measurements: PubChem BioAssay (Tox21)
Records with an inconclusive call do not appear. A number with no mark means an inactive call. The call rests on the fitted dose curve.

Assay: qHTS assay to identify small molecule agonists of the AP-1 signaling pathway - cell viability counter screen (AID 1159525); further: nearly all actives have a fitted effect of over 55% in size
Settings: ME-180 (cervical carcinoma) AP-1-bla cells viability, ATP luminescence, 5 h; series mostly up to 76.8 µM; viability change, negative = cytotoxic: at the top concentration
Description: National Center for Advancing Translational Sciences [NCATS]
NIH Chemical Genomics Center [NCGC]
U.S. Environmental Protection Agency [EPA]
National Institutes of Environmental Health Sciences [NIEHS]
National Toxicology Program [NTP]
U.S. Food and Drug Administration [FDA]
Activator protein-1 (AP-1), a transcription factor, plays an important role in tumor genesis by regulating genes involved in cell proliferation, differentiation, apoptosis, and angiogenesis. AP-1 activity is induced by a complex network of signaling pathways that involves extracellular signals, such as growth factors. The AP-1 protein complex formed from c-Fos and c-Jun binding to the AP-1 response element results in transcriptional activation of genes containing such elements within their promoter.
Low molecular weight molecules have been discovered and developed to modulate various components of these signaling pathways, for example, MAP kinase inhibitors. However, many points of pathway modulation remain untested due to the lack of chemical probes making this signaling locus of general interest.
Using a beta-lactamase reporter-gene under control of the AP-1 response element, a cell-based assay [CellSensor(TM) AP-1-bla ME-180 developed by Invitrogen Corp.] was used to measure EGF-induced signaling. The Tox21 10K library compounds were measured for their ability to positively modulate the action of EC50 EGF on reporter gene activity. Compounds were screened in a 15-pt titration series in 1536-well format. The cytotoxicity of the Tox21 compound library against this cell line was tested in parallel by measuring the intra cellular ATP content in the same wells.
Tox21 Assay Protocol Summary:
2500 cells/5uL in Opti-MEM medium containing 0.5% dialyzed FBS, 0.1 mM NEAA, 1 mM sodium pyruvate and 10 mM HEPES was dispensed into 1536-well black wall/clear bottom plates using a Multidrop dispenser and cells were cultured at 37 degrees Celsius overnight. Next day 23 nL of compounds dissolved in DMSO, positive controls or DMSO were delivered to each well using a pin tool. The plates were incubated at 37 degrees Celsius for 5 hours. 1 uL of LiveBLAzerTM B/G FRET substrate (Solution A+B+C+D) was added to each well using a Flying Reagent Dispenser. After incubated at room temperature for 2.5 hours the plates were measured on an EnVision plate reader at Excitation 405nm, Emission1=460nm and Emission 2=530nm. The %Activity was determined from the ratio of 460nm/530nm.
After the plates were read for Beta-Lactamase assay on Envision; 3 ul Cell Titer Glo (Promega) was added to measure the cytotoxicity and the plates were then incubated at RT in dark for 30 min. The luminescence was read on ViewLux (Perkin Elmer, Shelton, CT) using 6 sec exposure. ViewLux data was expressed as relative luminescence units.
For primary data analysis, raw plate reads for each titration point were first normalized relative to […] EGF control (100%) and DMSO only wells (basal, 0%).
For primary data analysis for viability assay, raw plate reads for each titration point were first normalized Tetra n-octyl ammonium bromide control (-100%) and DMSO (control, 100%).

SMILES | viability change, negative = cytotoxic
CC(CN)CCCN (stereo not given) | 9.12%
Cc1c(Cn2ccnc2)c2ccccc2n1CCC(=O)O | 0.0703% [at 35.3 µM]
CC(C(=O)O)c1ccc(-c2ccccc2)c(F)c1 (stereo not given) | -6.51%
CN(C(=O)CCCOc1ccc2[nH]c(=O)ccc2c1)C1CCCCC1 | -0.972% [at 35.3 µM]
CCOC(=O)C1=C(C)NC(C)=C(C(=O)OC)C1c1cccc([N+](=O)[O-])c1 (stereo not given) | 0.836% [at 35.3 µM]
Oc1ccc(Sc2ccc(O)cc2)cc1 | 1.66%
Cc1ccccn1 | -5.16%
CN(C)C/C=C(/c1ccc(Br)cc1)c1cccnc1 | 5.58% [at 35.3 µM]
CCN(CC)C(C)CN1c2ccccc2Sc2ccccc21 (stereo not given) | 3.94% [at 35.3 µM]
CCCC(C)C | 0.876%
Cc1cc(C)c(S(=O)(=O)O)cc1N=Nc1cc(S(=O)(=O)O)c2ccccc2c1O | 17.2%
CC[C@H](C)[C@H](N)C(=O)O | 1.09% [at 35.3 µM]
O=C(O)/C=C/c1cnc[nH]1 | -2.59%
O=c1c2ccccc2nnn1CCl | -8.83%
CCOC(=O)[C@H](CCc1ccccc1)N[C@H]1CCc2ccccc2N(CC(=O)O)C1=O | 2.64% [at 35.3 µM]
CC(=O)OCCc1ccccc1 | -1.89%
CC(=O)NCCCS(=O)(=O)O | -0.163% [at 35.3 µM]
CC(=O)Nc1ccc(/C=N/NC(N)=S)cc1 | 5.07% [at 35.3 µM]
Cc1ccc(O)c([C@H](CCN(C(C)C)C(C)C)c2ccccc2)c1 | -4.23% [at 35.3 µM]
OC(CCN1CCCCC1)(c1ccccc1)C1CCCCC1 (stereo not given) | -14.9% [at 35.3 µM]

SMILES | viability change, negative = cytotoxic
Cc1cc(O)ccc1N | 20.2%
O=C(Cl)c1c(Cl)cccc1Cl | -0.638%
Cc1cc(CC(=O)O)c(C)n1-c1ccc(Cl)cc1 | 1.19% [at 35.3 µM]
CCCCCCc1ccc(N)cc1 | -18.7%
CC(C)(C)c1cc(CCC(=O)OCC(COC(=O)CCc2cc(C(C)(C)C)c(O)c(C(C)(C)C)c2)(COC(=O)CCc2cc(C(C)(C)C)c(O)c(C(C)(C)C)c2)COC(=O)CCc2cc(C(C)(C)C)c(O)c(C(C)(C)C)c2)cc(C(C)(C)C)c1O | 5.23% [at 35.3 µM]
O=C(CC(=O)c1ccccc1)c1ccccc1 | -11%
COCCO | 0.167%
CN1CCC(OC(c2ccccc2)c2ccccc2)CC1 | 1.4% [at 35.3 µM]
CCCCOc1cc(C(=O)OCCN(CC)CC)ccc1N | -8.18% [at 35.3 µM]
CCCCCCCCC(CO)CCCCCC (stereo not given) | 1.76%
C1=Cc2ccccc2C1 | -4.11%
Nc1ccc(C(=O)Nc2ccccc2N)cc1 | -20.2% [at 35.3 µM]
O=S(=O)(O)c1ccc(O)c2ncccc12 | -0.735%
CN(c1nccc(=O)[nH]1)C1CCN(c2nc3ccccc3n2Cc2ccc(F)cc2)CC1 | -4.66% [at 35.3 µM]
CCCCCCCCCCCCCCCC(=O)OC/C=C(C)/C=C/C=C(C)/C=C/C1=C(C)CCCC1(C)C | -0.568%
CC(C)CCCC(C)CCO (stereo not given) | 0.0606%
C=CCCCCCC | 0.754%
Nc1ccc(C(=O)N2CC3CC(CN(Cc4ccccc4)C3)C2)cc1 | -0.0585% [at 35.3 µM]
CCCCCC/C=C/C=O | -6.3%
CNS(=O)(=O)Cc1ccc2[nH]cc(CCN(C)C)c2c1 | 11.4% [at 35.3 µM]
